Composite z-score and z-score data for 6 compounds are collected here from PubChem BioAssay.

Activity calls are given as the source filed them.

The subject of test [1] is Plasmodium falciparum Sir2 (PF13_0152, Sir2A). As to the kind of experiment: Plasmodium falciparum Sir2A binding compounds – biochemical, small-molecule microarray, 635 nm fluorescence, primary screen (AID 1098).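 Also: score merges spot fluorescence intensity with its signal-to-noise ratio.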 Particulars: fluorescence 635 nm, higher = more signal.
Test [2] in a line: probe aDKK1 binding to arrayed compounds – biochemical, biotinylated probe, 635/667 nm fluorescence, primary screen (AID 1099).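 Also: score merges 667nm spot fluorescence with signal to noise across triplicate slides.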 Particulars: small-molecule microarray, higher = more signal.
Test [3] is described as follows: probe aCHRDL2 binding to arrayed compounds – biochemical, biotinylated probe, 635/667 nm fluorescence, primary screen (AID 1100). Particulars: small-molecule microarray, higher = more signal.
Test [4] in a line: change in splice reporter luminescence, either direction, cell-based, HEK293, spliceosome inhibition project, primary screen (AID 1101).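 Also: HEK293 cells carrying a splicing-competent luciferase reporter gene; test concentration not given here.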 Particulars: HEK293 splicing luciferase reporter, 24 h, higher = more signal, called active from +8 up or from −8 down. A general note: In a reporter assay the amount or activity of a reporter protein is the signal.
The target in test [5] is Fibroblast growth factor 10 (Homo sapiens) (UniProt O15520). As to the kind of experiment: compounds binding fibroblast growth factor 10 – biochemical, small-molecule microarray, 635 nm fluorescence, primary screen (AID 1102). Particulars: FGF10 binding, fluorescence 635 nm, higher = more signal.
Chain of Fibroblast growth factor 10 (Homo sapiens) (O15520 whole entry, looked up): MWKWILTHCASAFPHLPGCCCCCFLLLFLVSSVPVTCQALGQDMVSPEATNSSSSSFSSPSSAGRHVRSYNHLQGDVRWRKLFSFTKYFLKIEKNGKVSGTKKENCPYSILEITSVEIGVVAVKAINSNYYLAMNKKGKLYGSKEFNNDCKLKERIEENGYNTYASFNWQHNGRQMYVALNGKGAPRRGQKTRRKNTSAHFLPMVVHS
Test [6] concerns glycogen synthase kinase-3 (GSK3A per assay name; protocol says GSK3B). The test is described as follows: compounds binding glycogen synthase kinase-3 – biochemical, small-molecule microarray, 635 nm fluorescence, GSK3A, primary screen (AID 1103). Also: the record names both GSK3A and GSK3B. Conditions: fluorescence 635 nm, higher = more signal.
Test [7] has as its target Epidermal growth factor receptor (Homo sapiens) (UniProt P00533). As to the kind of experiment: compounds binding epidermal growth factor receptor – biochemical, small-molecule microarray, 635 nm fluorescence, primary screen (AID 1104).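 Also: score merges 667 nm emission intensity with spot signal to noise over triplicate slides.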 Particulars: EGFR binding, higher = more signal.
Test [8] concerns the target Follistatin-related protein 3 (Homo sapiens) (UniProt O95633). As to the kind of experiment: compounds binding follistatin-related protein 3 – biochemical, small-molecule microarray, 635 nm fluorescence, primary screen (AID 1105).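 Also: score merges emission near 667 nm and signal to noise per printed spot across three slides.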 Conditions: FSTL3 binding, higher = more signal.
Test [9] has as its target Dickkopf-related protein 1 (Homo sapiens) (UniProt O94907). As to the kind of experiment: small molecules binding DKK1 protein – biochemical, small-molecule microarray, 635 nm fluorescence scan, primary screen (AID 1106).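 Also: score merges emission near 667 nm with signal to noise over three replicate slides.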 Particulars: higher = more signal.
The test system of test [10] is Inhibin beta A chain (activin A). The test is described as follows: small molecules binding activin A – biochemical, small-molecule microarray, 635 nm fluorescence scan, primary screen (AID 1107).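 Also: mouse activin A protein probed at 4.33 µg/mL on printed slides; score merges bound-protein fluorescence near 667 nm with spot signal-to-noise.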 Particulars: INHBA, higher = more signal.
The subject of test [11] is Human papillomavirus type 1a protein E7 (residues 44-93). As to the kind of experiment: small molecules binding HPV E7 44-93 – biochemical, small-molecule microarray, residues 44-93, 635 nm fluorescence, primary screen (AID 1108).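 Also: E7 fragment applied at 1 µg/mL in TBST for 1 h at 4 C; score combines spot fluorescence with its signal to noise ratio.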 Particulars: fluorescence 635 nm, higher = more signal.
The nature of test [12]: hepatitis C replication reporter changes, two-sided – Huh7 cells, luciferase reporter, HCV replication inhibitor project, primary screen (AID 1109).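 Also: huh7 hepatoma cells harbouring a luciferase neomycin HCV replicon reporter; luciferase luminescence as measure of HCV replicon replication; test concentration not given here.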 Particulars: Huh7 HCV replicon luciferase reporter, 48 h; higher = more signal.
In test [13] the target is Left-right determination factor 2 (Homo sapiens) (UniProt O00292). As to the kind of experiment: small molecules binding LEFTY2 protein – biochemical, small-molecule microarray, 635 nm fluorescence scan, primary screen (AID 1110). Conditions: higher = more signal.
Chain of Left-right determination factor 2 (Homo sapiens) (O00292 whole entry, looked up): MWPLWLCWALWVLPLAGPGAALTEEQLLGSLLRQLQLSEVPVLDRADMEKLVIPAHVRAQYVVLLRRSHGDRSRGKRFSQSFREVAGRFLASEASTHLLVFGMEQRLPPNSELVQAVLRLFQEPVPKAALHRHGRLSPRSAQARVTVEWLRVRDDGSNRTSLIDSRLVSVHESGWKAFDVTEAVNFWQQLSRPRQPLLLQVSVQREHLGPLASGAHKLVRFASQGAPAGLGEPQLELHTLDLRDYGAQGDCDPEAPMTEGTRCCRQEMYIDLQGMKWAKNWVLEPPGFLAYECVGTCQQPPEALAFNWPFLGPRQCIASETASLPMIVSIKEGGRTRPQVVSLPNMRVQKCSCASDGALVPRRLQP
Test [14] has as its target Calmodulin-1 (Homo sapiens) (UniProt P0DP23). The test is described as follows: small molecules binding calmodulin-1 with EGTA – biochemical, small-molecule microarray, Cy5-labelled CALM1, profiling panel (AID 1111).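 Also: labelled calmodulin applied in Tris saline Tween buffer holding calcium plus EGTA and DTT.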 Conditions: Cy5-CALM1 binding fluorescence, higher = more signal.
Test [15] shares this target. As to the kind of experiment: small molecules binding Ca-loaded calmodulin-1 – biochemical, small-molecule microarray, Cy5-labelled CALM1, plus calcium, artefact control for SMM control-protein annotation, profiling panel (AID 1112).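 Also: score merges spot fluorescence with signal to noise from triplicate slides.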 Particulars: Cy5-CALM1 binding fluorescence, higher = more signal.
The nature of test [16]: probe aWnt5a binding to arrayed compounds – biochemical, biotinylated probe, 635/667 nm fluorescence, primary screen (AID 1113).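 Also: score merges 667 nm fluorescence intensity with signal-to-noise per printed feature.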 Particulars: small-molecule microarray, higher = more signal.
Test [17] is described as follows: probe aShh binding to arrayed compounds – biochemical, biotinylated probe, 635/667 nm fluorescence, primary screen (AID 1114).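 Also: probe is biotin-labelled aShh protein from a stem cell growth factor screen; measures binding of labelled protein to compounds printed on the slide; score merges feature fluorescence at 667 nm with signal-to-noise.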 Particulars: small-molecule microarray, higher = more signal.
Test [18] in a line: probe aNog binding to arrayed compounds – biochemical, biotinylated probe, 635/667 nm fluorescence, primary screen (AID 1115).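 Also: probe is biotinylated aNog protein used at 0.15 µg/mL for 1 h at 4 C; z-score combines 667 nm fluorescence of each spot with its signal to noise.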 Conditions: small-molecule microarray, higher = more signal.
Test [19] has as its target Torsin-1A-interacting protein 1 (Homo sapiens) (UniProt Q5JTV8). As to the kind of experiment: compound microarray binding of lysate hLAP1 – cell lysate, small-molecule microarray, COS7 lysate, 635/667 nm fluorescence, primary screen (AID 1116). Conditions: 635 nm fluorescence, higher = more signal.
In test [20] the target is Alpha-bungarotoxin (Bungarus multicinctus) (UniProt P60615). As to the kind of experiment: compounds binding labelled alpha-BTX control protein – biochemical, small-molecule microarray, Alexa647 label, 635/667 nm fluorescence, artefact control for SMM control protein annotation, profiling panel (AID 1117). Conditions: alpha-BTX-A647 binding fluorescence, higher = more signal.
Chain of Alpha-bungarotoxin (Bungarus multicinctus) (P60615 whole entry, looked up): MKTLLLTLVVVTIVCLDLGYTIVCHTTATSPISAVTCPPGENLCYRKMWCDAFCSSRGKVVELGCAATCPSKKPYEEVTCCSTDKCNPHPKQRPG

Chain of Follistatin-related protein 3 (Homo sapiens) (O95633 whole entry, looked up): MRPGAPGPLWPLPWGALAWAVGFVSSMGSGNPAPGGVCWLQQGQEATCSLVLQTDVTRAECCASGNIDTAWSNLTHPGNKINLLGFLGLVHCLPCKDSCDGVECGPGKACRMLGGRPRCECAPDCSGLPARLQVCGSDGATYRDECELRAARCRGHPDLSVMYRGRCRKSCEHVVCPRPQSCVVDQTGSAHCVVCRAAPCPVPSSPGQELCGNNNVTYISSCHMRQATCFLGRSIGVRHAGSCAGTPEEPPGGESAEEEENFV
Chain of Epidermal growth factor receptor (Homo sapiens) (P00533 whole entry, looked up): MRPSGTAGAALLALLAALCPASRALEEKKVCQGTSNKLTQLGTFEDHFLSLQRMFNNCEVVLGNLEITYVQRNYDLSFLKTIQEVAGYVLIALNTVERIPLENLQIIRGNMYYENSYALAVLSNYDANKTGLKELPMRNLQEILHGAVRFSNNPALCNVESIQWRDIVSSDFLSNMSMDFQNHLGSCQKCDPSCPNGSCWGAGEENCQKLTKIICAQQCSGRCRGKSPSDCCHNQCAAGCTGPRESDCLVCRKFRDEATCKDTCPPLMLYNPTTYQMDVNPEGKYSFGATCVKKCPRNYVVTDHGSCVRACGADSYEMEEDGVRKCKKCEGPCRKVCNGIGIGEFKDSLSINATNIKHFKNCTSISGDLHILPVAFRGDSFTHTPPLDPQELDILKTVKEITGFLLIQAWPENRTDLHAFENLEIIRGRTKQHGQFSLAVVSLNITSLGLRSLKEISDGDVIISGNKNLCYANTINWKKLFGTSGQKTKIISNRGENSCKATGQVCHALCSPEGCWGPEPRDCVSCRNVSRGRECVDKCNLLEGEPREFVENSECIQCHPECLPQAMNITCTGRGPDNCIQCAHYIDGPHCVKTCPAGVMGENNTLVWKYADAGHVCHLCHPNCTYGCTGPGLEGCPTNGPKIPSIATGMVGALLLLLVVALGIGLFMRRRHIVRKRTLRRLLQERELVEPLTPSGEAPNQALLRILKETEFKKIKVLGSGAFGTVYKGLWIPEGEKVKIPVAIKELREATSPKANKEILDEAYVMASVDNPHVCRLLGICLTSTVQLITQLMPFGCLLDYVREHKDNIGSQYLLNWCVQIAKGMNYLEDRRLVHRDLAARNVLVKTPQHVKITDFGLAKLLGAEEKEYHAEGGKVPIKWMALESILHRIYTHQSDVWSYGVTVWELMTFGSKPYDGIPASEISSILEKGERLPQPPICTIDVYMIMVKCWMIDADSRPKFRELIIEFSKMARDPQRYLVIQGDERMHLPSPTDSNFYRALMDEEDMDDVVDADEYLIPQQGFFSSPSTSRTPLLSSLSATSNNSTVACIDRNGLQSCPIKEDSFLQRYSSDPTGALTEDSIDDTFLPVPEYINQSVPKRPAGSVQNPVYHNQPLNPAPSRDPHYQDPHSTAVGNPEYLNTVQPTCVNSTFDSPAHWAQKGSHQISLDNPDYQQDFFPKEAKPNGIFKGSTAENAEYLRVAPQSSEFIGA
Chain of Torsin-1A-interacting protein 1 (Homo sapiens) (Q5JTV8 whole entry, looked up): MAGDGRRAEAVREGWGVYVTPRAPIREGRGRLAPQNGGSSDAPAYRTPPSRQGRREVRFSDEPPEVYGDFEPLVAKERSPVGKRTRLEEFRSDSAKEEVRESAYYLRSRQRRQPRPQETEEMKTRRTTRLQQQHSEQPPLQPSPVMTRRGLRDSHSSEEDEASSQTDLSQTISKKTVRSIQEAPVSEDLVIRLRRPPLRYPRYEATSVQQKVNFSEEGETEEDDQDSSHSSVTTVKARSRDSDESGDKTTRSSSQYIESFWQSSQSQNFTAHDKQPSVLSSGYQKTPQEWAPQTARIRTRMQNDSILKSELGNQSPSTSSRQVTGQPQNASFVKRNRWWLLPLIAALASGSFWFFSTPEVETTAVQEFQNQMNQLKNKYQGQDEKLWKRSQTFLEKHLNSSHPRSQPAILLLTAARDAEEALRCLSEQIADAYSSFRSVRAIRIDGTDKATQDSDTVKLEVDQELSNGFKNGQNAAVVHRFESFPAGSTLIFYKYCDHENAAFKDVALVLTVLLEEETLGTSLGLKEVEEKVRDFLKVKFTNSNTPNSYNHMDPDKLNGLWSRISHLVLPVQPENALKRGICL
Chain of Dickkopf-related protein 1 (Homo sapiens) (O94907 whole entry, looked up): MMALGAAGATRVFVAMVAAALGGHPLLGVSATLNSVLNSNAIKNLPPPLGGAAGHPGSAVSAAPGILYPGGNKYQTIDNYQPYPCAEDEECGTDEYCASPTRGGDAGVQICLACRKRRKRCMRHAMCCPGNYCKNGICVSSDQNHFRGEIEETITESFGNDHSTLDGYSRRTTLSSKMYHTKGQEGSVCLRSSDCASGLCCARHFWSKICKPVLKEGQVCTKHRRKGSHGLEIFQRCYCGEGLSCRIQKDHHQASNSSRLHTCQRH

With `O=C1OCC=C[C@H]2OC34C=CCN(Cn5nnc6ccccc65)C(=O)[C@H]3N(CCO)C(=O)[C@@H]4[C@@H]12` (stereo not given in full), the composite z-score in [1] is 0.101; in test [2], -0.0279; in test [3], 0.329; in test [5], -1.33; in [6] it was -1.02; in [7] it was -1.09. Moreover, the composite z-score in [8] is -1.35; in [9], -1.71; in [10] it was -0.0812; in test [11] it was 0.316; in [13] it was -1.41; in [14], -0.157. The composite z-score in test [15] is 0.62; in [16], -0.148; in test [17], -0.0192; in test [18] it was 0.0963; in test [19] it was -0.0193; in [20], -2.05. Also, the z-score is 1.15 (inactive) in [4] and -0.105 in test [12].

As to `CCCC[C@@H](O)C1=C(C)Cn2c(=O)n(-c3ccccc3)c(=O)n2[C@H]1CO`, the composite z-score was -0.0833 in test [1]; -0.526 in [2]; -0.487 in [3]; 0.132 in test [5]; -0.349 in test [6]; 0.0431 in [7]. Further, the composite z-score in test [8] is -0.265; in test [9], 0.0869; in test [10] it was 0.146; in test [11], -0.867; in test [13], 0.0031; in [14], -0.737. Also, the composite z-score in [15] was -0.122; in [16], -0.117; in test [17], -0.221; in test [18], 0.115; in test [19], 0.105; in test [20] it was -0.409. Also, the z-score in test [4] is -1 (inactive); in [12], 0.384.

For `C=C(COC)C(=O)CC[C@H](OC(C)=O)c1ccccc1OCCO`, the composite z-score in test [1] was 0.858; in [2], -0.348; in test [3], 0.151; in [5] it was 1.5; in [6], -0.41; in test [7] it was -0.567. In addition, the composite z-score in test [8] is -0.262; in [9] it was 0.0024; in [10], 1.13; in [11], 0.0337; in test [13] it was -0.0181; in test [14], -0.714. For the same compound, the composite z-score is -1.1 in test [15]; -0.15 in test [16]; -0.223 in test [17]; -0.397 in [18]; 1.59 in test [19]; -0.15 in test [20]. The z-score in test [4] is -0.0648 (inactive); in test [12], -1.94.

For the compound `O=C1O[C@H](c2ccccc2)[C@H](c2ccccc2)N2[C@H]1[C@@H](C(=O)O)[C@]1(C(=O)Nc3ccccc31)[C@H]2c1ccc(OCCO)cc1`, the composite z-score in test [1] was 0.975; in [2], -0.0668; in test [3], -0.0097; in [5], 0.141; in test [6], -0.0583; in test [7], -0.055. For the same compound, the composite z-score is 0.0497 in test [8]; -0.449 in test [9]; 0.601 in test [10]; 1.45 in test [11]; -0.242 in test [13]; 1.58 in [14]. For the same compound, the composite z-score is 0.5 in test [15]; -0.0977 in [16]; -0.187 in test [17]; -0.574 in test [18]; 0.811 in [19]; 0.968 in test [20]. For the same compound, the z-score in test [4] is -0.749 (inactive); in [12], 0.042.

Take `C[C@]1(C(=O)NC2CC2)c2ccccc2C(=O)N(Cc2cc(F)cc(C(F)(F)F)c2)[C@H]1c1ccc(CO)cc1`: the composite z-score is 0.938 in [1]; -0.554 in test [2]; 0.87 in test [3]; -0.698 in test [5]; -1.08 in test [6]; -1.16 in test [7]. Besides, the composite z-score was -0.801 in test [8]; -1.46 in test [9]; -0.672 in test [10]; 1.49 in [11]; -1.59 in test [13]; -0.448 in test [14]. The composite z-score in test [15] was 0.0045; in [16], -0.187; in test [17], -0.469; in test [18] it was -0.658; in test [19] it was -0.65; in [20] it was -0.442. Also, the values for the z-score in test [4] and in [12] were -0.224 (inactive) and -0.782, respectively.

As to `COC(=O)[C@@]1(Cc2ccccc2)[C@H]2c3cc(C(=O)N(C)C)n(CCF)c3C[C@H]2CN1C(=O)c1ccccc1`, the composite z-score is 1.56 in [1]; 1.27 in test [2]; 1.42 in [3]; -0.0624 in [5]; 0.0979 in [6]; -0.469 in test [7]. The composite z-score in test [8] was 0.0598; in test [9] it was -1.23; in test [10], -0.711; in [11], 0.233; in test [13], -0.555; in [14], 2.8. Besides, the composite z-score in [15] is 1.31; in [16] it was -0.0118; in test [17], -0.305; in test [18], -0.52; in test [19], 3.08; in [20], 1.43. Also, the figures for the z-score in [4] and in test [12] were -1.72 (inactive) and -1.66, respectively.
